Among all 48,000 compounds or so, about 13,000 (27%) showed an effect of 50% or more. The list shows a part of the results.
test system: Wolbachia pipientis; test: Anti-Wolbachia Cell-Based Screen; type: functional; set-up: scale not given: in the data most compounds retested in dose-response had high values; details: 5 µM

SMILES	Percent Effect [%]
O=C(O)C(F)(F)F.c1cnc(N2CCO[C@@H]3CN(Cc4ccoc4)C[C@@H]3C2)nc1	98.59
O=C(C1CCCCC1)N1CCC2(CC1)OCCO2	92.72
O=C(Cc1cccc(F)c1)N1CCN2C[C@H](Oc3cncnc3)C[C@H]2C1.O=C(O)C(F)(F)F	1.194
CCn1ccnc1CN1CCCN(C(=O)Cc2ccc(C)cc2)CC1	110.8
CCCc1nc(C(=O)N[C@H]2COC[C@@H]2N2CCN(C)CC2)cs1	87.61
Cc1oncc1C(=O)N[C@@H]1CN(C2CCC2)C[C@@H]2CCCO[C@@H]21.O=C(O)C(F)(F)F	88.41
Cc1ccccc1C1(CN)CCOCC1	1.37
Cc1nnc([C@@H]2CC[C@@H]3[C@@H](CCN3Cc3ccccn3)O2)o1.O=C(O)C(F)(F)F.O=C(O)C(F)(F)F	-6.583
CC(C)OCCNC1(c2ccc(F)cc2)CCOCC1	3.648
Cc1nc(CN2CCO[C@@H]3CC(COc4ccccn4)C[C@H]32)cs1.O=C(O)C(F)(F)F.O=C(O)C(F)(F)F (stereo partly drawn)	94.34
Cc1ccccc1CNC(Cn1cncn1)c1ccccc1 (stereo not drawn)	16.93
CN1CCN(c2ccc(CO)cc2F)CC1	13.78
O=C(O)CC(O)(CC(=O)O)C(=O)O.O[C@@]1(c2ccccn2)CC[C@H]2CN(Cc3ccccn3)C[C@H]21	115.3
Cc1oc(-c2ccco2)nc1CC(=O)N1CCN(C2CCC2)CC1	0.04228
Cc1cnc(N2CCCC3(CCCN(C)C3)C2)nc1 (stereo not drawn)	-6.547
Cc1ncc2c(c1CNC(=O)C1(C)CCCCO1)CCNC2 (stereo not drawn)	13.24
O=C(Nc1cccnc1)[C@H]1C[C@@H]2CCN(Cc3nccs3)C[C@@H]2O1.O=C(O)C(F)(F)F.O=C(O)C(F)(F)F	21.14
O=C(O)C(F)(F)F.O=C(O)C(F)(F)F.c1ccc(O[C@@H]2CC[C@H]3[C@H]2OCCN3CC2CCOCC2)nc1	-13.85
COCCN1C[C@H]2[C@@H](C1)N(C(=O)COc1ccccc1)CC[C@H]2OC	0.3223
Cc1ccc(N2C[C@@H]3CCCO[C@@H]3[C@H](N3CCCC3)C2)nn1.O=C(O)C(F)(F)F.O=C(O)C(F)(F)F	-4.873

SMILES	Percent Effect [%]
Cc1ccc(CC(=O)N2CCCN(Cc3nccn3C)CC2)cn1	118.2
NCC1(c2cccc(C(F)(F)F)c2)CC1	-45.72
Cc1noc(C)c1CN1CCCC2(C1)CN(c1nccs1)CCO2.O=C(O)C(F)(F)F (stereo not drawn)	-6.248
CN(C(=O)Cc1ccn(C)c1)C1CCCN(C2Cc3ccccc3C2)C1 (stereo not drawn)	-11.39
CNC(=O)[C@H]1C[C@@H]2CN(Cc3cccnc3OC)C[C@@H]2N1C(C)C.O=C(O)C(F)(F)F.O=C(O)C(F)(F)F.O=C(O)C(F)(F)F	5.567
CC(=O)N1CCN([C@@H]2CN(C(=O)Cc3ccccc3C)C[C@H]2O)CC1	157.7
O=C(O)C(F)(F)F.O=C(O)C(F)(F)F.O=C(O)C(F)(F)F.c1cncc(CN2CCN3C[C@H](Oc4cncnc4)C[C@H]3C2)c1	97.08
CCN1C(=O)C2(CCCCC2)NC12CCSCC2	-2.409
COCC(=O)NC[C@H]1C[C@@H]2CCN1C[C@@H]2CN(C)c1ccccc1	-6.027
Cc1cc(C(=O)N2CCC3(CCN3Cc3ccc(F)cc3)C2)no1.O=C(O)C(F)(F)F (stereo not drawn)	-18.68
Clc1ccccc1CNC(Cn1cncn1)c1ccccc1 (stereo not drawn)	-5.969
O=C(CCc1nccs1)N1CCC(C(=O)O)(c2ccccc2)CC1	4.146
O=C(O)C(F)(F)F.O=C(O)C(F)(F)F.O=C(O)C(F)(F)F.O=C(O)C(F)(F)F.c1cc(CN2C[C@@H]3OCCN(CCN4CCCC4)[C@@H]3C2)ccn1	0.06106
Cc1noc(C)c1CN1CCO[C@H]2[C@H](Oc3ccccn3)CC[C@@H]21.O=C(O)C(F)(F)F.O=C(O)C(F)(F)F	-5.059
O=C(Nc1ccccc1)C1=NOC2(CCCNC2)C1 (stereo not drawn)	-15.15
COC(=O)N1C[C@H]2CC[C@@H]1CN(Cc1ccncc1)C2	-3.604
O=C(NCc1ccccn1)[C@]12COC[C@H]1CN(C1CCC1)C2.O=C(O)C(F)(F)F.O=C(O)C(F)(F)F	-13.49
COC[C@H]1CC[C@@H]2[C@@H](CCN2Cc2ccco2)O1.O=C(O)C(F)(F)F	137.5
Cc1noc(C)c1CN1C[C@@H]2C[C@@H](C)O[C@@H]2C1.O=C(O)C(F)(F)F	94.5
Cc1cc(CN2C[C@@H]3COC[C@]3(c3nnc(C)o3)C2)no1	12.18

SMILES	Percent Effect [%]
O=C(O)C(F)(F)F.O=C(O)C(F)(F)F.c1ccc(CO[C@@H]2CN(Cc3nccs3)[C@@H]3COC[C@@H]32)nc1	102.5
COc1cccc(C2SCC(=O)Nc3ccsc32)c1OC (stereo not drawn)	-5.826
Cl.O=C(N[C@H]1CN[C@H]2CCCO[C@H]21)c1cscn1	6.195
CCc1nc(CN2CCCN(C(=O)Cc3cccs3)CC2)cs1	-3.679
CN1CCC(N2CCOC3(CCCC3)C2)C1=O (stereo not drawn)	17.36
COC(=O)NCCC(=O)NC(C)Cc1ccccc1Br (stereo not drawn)	-17.72
O=C(C1CC1)N1CCc2c(ncnc2N2CCN3CCCC3C2)C1 (stereo not drawn)	16.5
CCCc1nc(N2CCCN3CCC[C@H]3C2)c2cnn(C)c2n1	64.99
CCCN1CCN(C(=O)c2cnccc2C)[C@H]2CS(=O)(=O)C[C@H]21	-10.68
c1cc(CN2CCOCC3(CCNCC3)C2)ccn1	-46.48
O=C(O)C(F)(F)F.O=C(O)C(F)(F)F.O=C1N(c2ccsc2)CCC12CCCN(Cc1cccnc1)C2 (stereo not drawn)	4.008
COCC1CC2(CCNCC2)CN1c1ncccn1 (stereo not drawn)	-4.112
Cl.Cl.c1cncc(COC[C@@H]2CCC[C@@]23CNCCO3)c1	86.08
Cc1nnc(N2CCCC3(CN(Cc4ccncc4)CCO3)C2)o1.O=C(O)C(F)(F)F.O=C(O)C(F)(F)F (stereo not drawn)	-4.396
Cc1nc(C2CCCN(C(C)C)C2)sc1Br (stereo not drawn)	117
O=C(Cc1ccc(O)c(F)c1)N1CCN(CC2CC2)[C@@H]2CS(=O)(=O)C[C@@H]21	-17.2
O=C(O)C(F)(F)F.O=C(O)C(F)(F)F.c1cnc(N2CC[C@@H]3CN(Cc4ccncc4)CCO[C@@H]3C2)nc1	-13.84
Cn1cc(CN2C[C@H]3CN(c4cncnc4)C(=O)[C@H]3C2)cn1.O=C(O)C(F)(F)F	-0.6359
